Laboratory results as given in the supplement of paper PMC6805474.

Key:
[1] = tested on: Schistosoma mansoni schistosomula (LE); assay: XTT viability relative to DMSO control; higher = more viable (less active); details: 72 h; 10 µM
Experimental: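 XTT/PMS was then added for a further 24 h (72 h total) and A450 was read. % viability = (sample - heat-killed control)/(DMSO control - heat-killed control) x 100, from duplicate wells in two independent experiments.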

[2] = tested on: Schistosoma mansoni schistosomula (NMRI); assay: phenotypic severity score (0-4); higher = more antischistosomal effect, active = 2 or more; details: 10 µM
[3] = tested on: Schistosoma mansoni schistosomula (Liberian); assay: drug effect (1 - score/DMSO control score) (fraction); higher = more antischistosomal effect, active = 0.5 or more; extreme values may be limits of the assay; details: 10 µM
Procedure, shortened: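 Liberian-strain Schistosoma mansoni schistosomula, mechanically transformed from cercariae and pre-incubated at least 12 h, were exposed in duplicate (50 per well, flat-bottom 96-well plates) to 10 µM compound in Medium 199 with 5% FCS at 37 °C, 5% CO2, with 0.1% DMSO control wells. Wells were scored visually (10×) at 24, 48 and 72 h on a quarter-point scale from 3 (normal) to 0 (dead). Drug effect was derived from the mean test-well score relative to the mean DMSO-control score. Negative values were set to zero, and plates were valid only if control wells averaged at least 2.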
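For phenotypic severity score (0-4) in this document: visual microscopic scoring of shape, motility and density changes versus 0.5% DMSO solvent controls, one point per descriptor, degeneracy or death scored 4, mean of duplicate wells.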

SMILES | XTT viability [1] [%] | phenotypic severity score ([2]; 24 h) | phenotypic severity score ([2]; 48 h) | phenotypic severity score ([2]; 72 h) | drug effect ([3]; 24 h) | drug effect ([3]; 48 h) | drug effect ([3]; 72 h)
NS(=O)(=O)c1cncc(-c2ccc3nccc(-c4cn[nH]c4)c3n2)c1 | 98.4 | 0 (inactive) | 0 (inactive) | 0 (inactive) | 0.135 (inactive) | 0.111 (inactive) | 0.312 (inactive)
CC1CCCN(C(=O)C(C)Nc2cc(Cl)ccc2N2CCOCC2)C1 (configuration not stated) | 137 | 0 (inactive) | 0 (inactive) | 0 (inactive) | 0.15 (inactive) | 0.222 (inactive) | 0.375 (inactive)
Nc1ncc(-c2cn[nH]c2)cc1-c1nc2cc(Cl)cnc2[nH]1 | 94.4 | 0 (inactive) | 0 (inactive) | 0 (inactive) | < 0 (inactive) | < 0 (inactive) | 0.0556 (inactive)
O=C(C1CCN(c2cc(-n3cccc3)ncn2)CC1)N1CCc2ccccc2C1 | 96.4 | 0 (inactive) | 0 (inactive) | 1 (inactive) | 0.05 (inactive) | 0.111 (inactive) | 0.333 (inactive)
COc1ccc(-c2cnc3ccc(NCc4ccc(S(N)(=O)=O)cc4)nn23)cn1 | 125 | 0 (inactive) | 0 (inactive) | 0 (inactive) | 0.15 (inactive) | 0.222 (inactive) | 0.312 (inactive)
CC1=Nc2ccc(Cl)cc2C(O)(c2ccc(C)cc2)N1CCN1CCCCC1 (configuration not stated) | -4.23 | 0 (inactive) | 0 (inactive) | 0 (inactive) | < 0 (inactive) | 0.188 (inactive) | 0.375 (inactive)
C[C@]1(O)C[C@@H](c2nc(-c3ccc4ccc(-c5ccccc5)nc4c3)c3c(N)nccn32)C1 | 64 | 0 (inactive) | 0 (inactive) | 0 (inactive) | 0.05 (inactive) | 0.027 (inactive) | 0.111 (inactive)
O=C(Nc1ccccc1)c1ccc(-c2cc3ccncc3cc2OC2CCNCC2)s1 | -18.1 | 0 (inactive) | 0 (inactive) | 0 (inactive) | 0.15 (inactive) | 0.459 (inactive) | 0.455 (inactive)
COc1cccc2c(C)nc(N=C(N)N)nc12 | 93.3 | 0 (inactive) | 0 (inactive) | 0 (inactive) | 0.182 (inactive) | 0.2 (inactive) | 0.127 (inactive)
NCCCC(N)(C(=O)O)C(F)F (configuration not stated) | 87.1 | 0 (inactive) | 0 (inactive) | 0 (inactive) | 0.15 (inactive) | 0.135 (inactive) | 0.222 (inactive)
Nc1ncnc2c1c(-c1cnc3ccccc3c1)nn2CC1CCNCC1 | 169 | 0 (inactive) | 0 (inactive) | 0 (inactive) | 0.2 (inactive) | 0.278 (inactive) | 0.5 (active)
COc1nc2ccc(Br)cc2cc1[C@@H](c1ccccc1)[C@@](O)(CCN(C)C)c1cccc2ccccc12 | 7.23 | 2 (active) | 4 (active) | 4 (active) | 0.318 (inactive) | 0.8 (active) | 0.945 (active)
CN1CCCN(C(c2ccccc2)c2ccc(Cl)cc2)CC1 (configuration not stated) | 67.9 | 0 (inactive) | 0 (inactive) | 0 (inactive) | 0.455 (inactive) | 0.05 (inactive) | 0.263 (inactive)
CN(C(=O)c1cc2c(-c3cncnc3)cccc2[nH]1)c1ccccc1 | 102 | 0 (inactive) | 0 (inactive) | 0 (inactive) | 0.189 (inactive) | 0.278 (inactive) | 0.375 (inactive)
CC(C)n1ncc2c(C(=O)NCC(c3cccs3)N3CCOCC3)cc(-c3ccccc3)nc21 (configuration not stated) | 71.6 | 2 (active) | 0 (inactive) | 1 (inactive) | 0.273 (inactive) | 0.5 (active) | 0.4 (inactive)
O=C(NC1CC1)c1ccc(CSCc2ccccc2Cl)o1 | 114 | 1 (inactive) | 0 (inactive) | 1 (inactive) | 0.405 (inactive) | 0.444 (inactive) | 0.562 (active)
NCC(=O)N1CCn2c(nc(-c3ccccc3)c2Nc2ccc3c(c2)OCO3)C1 | 129 | 0 (inactive) | 0 (inactive) | 2 (active) | 0.297 (inactive) | 0.444 (inactive) | 0.688 (active)
CC(C)(C)CN1C(=O)C(c2ccccc2)(c2ccccc2)N=C1N | 88.6 | 0 (inactive) | 0 (inactive) | 0 (inactive) | 0.1 (inactive) | 0.135 (inactive) | 0.273 (inactive)
O=C1COCc2ccc(Br)cc2N1Cc1ccc(C(F)(F)F)cc1 | 99.5 | 0 (inactive) | 0 (inactive) | 0 (inactive) | 0.297 (inactive) | 0.389 (inactive) | 0.438 (inactive)
c1cncc(NCc2ccc(-c3cc4ccncc4cc3OC3CCNCC3)s2)c1 | 14.8 | 3 (active) | 3 (active) | 4 (active) | 0.136 (inactive) | 0.45 (inactive) | 0.556 (active)
COc1ccc(N(CCc2cccc(C)n2)C(C)=O)cc1 | 114 | 1 (inactive) | 1 (inactive) | 0 (inactive) | 0.15 (inactive) | 0.135 (inactive) | 0.0909 (inactive)

SMILES | XTT viability [1] [%] | phenotypic severity score ([2]; 24 h) | phenotypic severity score ([2]; 48 h) | phenotypic severity score ([2]; 72 h) | drug effect ([3]; 24 h) | drug effect ([3]; 48 h) | drug effect ([3]; 72 h)
CN(C)CCNC(=O)N1CCCN(c2ncnc3cc(-c4ccccc4)sc23)CC1 | 106 | 0 (inactive) | 0 (inactive) | 0 (inactive) | < 0 (inactive) | 0.2 (inactive) | 0.556 (active)
COc1cccc(-c2cc3c(Nc4cccnc4)nccc3[nH]2)c1 | 104 | 0 (inactive) | 0 (inactive) | 0 (inactive) | 0.1 (inactive) | 0.135 (inactive) | 0.152 (inactive)
Cn1c(=O)c2c(S(C)(=O)=O)snc2n(C)c1=O | -0.448 | 4 (active) | 4 (active) | 4 (active) | 1 (active) | 1 (active) | 1 (active)
O=C(NCc1ccoc1)N1CCN(Cc2ccc3c(c2)OCO3)CC1 | 76.2 | 0 (inactive) | 0 (inactive) | 0 (inactive) | 0.136 (inactive) | 0.2 (inactive) | 0.182 (inactive)
COc1ccc(Cn2cnc3c(-c4ccco4)nc(Cl)nc32)cc1 | 98.6 | 0 (inactive) | 0 (inactive) | 0 (inactive) | 0.105 (inactive) | 0.0556 (inactive) | 0.125 (inactive)
CC(C)(C(=O)Nc1ccc(F)cc1)n1cc(-c2ccccc2F)cn1 | 128 | 0 (inactive) | 0 (inactive) | 0 (inactive) | 0.135 (inactive) | 0.111 (inactive) | < 0 (inactive)
c1ccc(Oc2ccc(-c3cc(N4CCNCC4)[nH]n3)cc2)cc1 | 25.2 | 2 (active) | 2 (active) | 2 (active) | 0.05 (inactive) | 0.15 (inactive) | 0.444 (inactive)
Clc1ccc(-n2cc(COc3ccnc4ccccc34)nn2)cc1 | 103 | 0 (inactive) | 0 (inactive) | 0 (inactive) | 0.105 (inactive) | 0.389 (inactive) | 0.312 (inactive)
COc1cccc(-n2nnnc2S(=O)(=O)Cc2ccccc2)c1 | -7.15 | 4 (active) | 4 (active) | 4 (active) | 1 (active) | 1 (active) | 1 (active)
CC(C)(C)c1cc(C(=O)N2CCN(c3nccnc3C#N)CC2)n(Cc2ccccc2)n1 | 120 | 0 (inactive) | 0 (inactive) | 1 (inactive) | < 0 (inactive) | 0.027 (inactive) | 0.0303 (inactive)
CO[C@@H](C(=O)N1Cc2[nH]nc(NC(=O)c3ccc(N4CCN(C)CC4)cc3)c2C1)c1ccccc1 | 97.4 | 0 (inactive) | 0 (inactive) | 0 (inactive) | 0.15 (inactive) | 0.243 (inactive) | 0.278 (inactive)
CCOc1ccc(OCC(=O)Nc2cc(C)cc(C)c2)cc1 | 67 | 0 (inactive) | 0 (inactive) | 0 (inactive) | 0.0909 (inactive) | 0.05 (inactive) | 0.158 (inactive)
CCN(CC)S(=O)(=O)c1ccc(Cl)c(C(=O)Nc2ccc3nc(C)sc3c2)c1 | 87.9 | 1 (inactive) | 0 (inactive) | 0 (inactive) | 0.05 (inactive) | 0.027 (inactive) | 0.111 (inactive)
CC(C(=O)N1CCCC1)N1CCN(S(=O)(=O)c2ccc(C(C)(C)C)cc2)CC1 (configuration not stated) | 109 | 1 (inactive) | 0 (inactive) | 0 (inactive) | 0.05 (inactive) | 0.027 (inactive) | 0.0909 (inactive)
CN1CCN(c2nccc3[nH]c(-c4cccc(F)c4)cc23)CC1 | 66.3 | 0 (inactive) | 2 (active) | 4 (active) | 0.0909 (inactive) | 0.1 (inactive) | 0.158 (inactive)
C[C@H](C(N)=O)N1CCCC[C@H]1c1ccc(OCc2cccc(F)c2)cc1 | 118 | 0 (inactive) | 0 (inactive) | 0 (inactive) | 0.05 (inactive) | 0.0811 (inactive) | 0.212 (inactive)
CCCc1ccc(S(=O)(=O)Nc2ccc(CN3CCN(CC4CC4)CC3)cc2)cc1 | 108 | 0 (inactive) | 0 (inactive) | 0 (inactive) | 0.15 (inactive) | 0.167 (inactive) | 0.375 (inactive)
CS(=O)(=O)c1ccccc1C(=O)N(Cc1ccccc1)c1ccccc1 | 106 | 0 (inactive) | 1 (inactive) | 0 (inactive) | 0.182 (inactive) | 0.4 (inactive) | 0.4 (inactive)
CC(C)n1nc(-c2cc3c(Cl)cccc3[nH]2)c2c(N)ncnc21 | 54.3 | 4 (active) | 4 (active) | 4 (active) | 0.55 (active) | 0.667 (active) | 1 (active)
O=C(Nc1ccccc1-c1nc2c(C(=O)O)cccc2o1)c1ccccc1 | 54.1 | 0 (inactive) | 0 (inactive) | 0 (inactive) | 0.05 (inactive) | 0.027 (inactive) | 0.0303 (inactive)
